PubChem BioAssay
Active and inactive are the calls of the source.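 How the source made its calls, unless noted: active means fluorescence slope higher than the sample average by over 3 SD (cut at about -0.22 in these data, passing the limit was not always enough); inactive means the rest.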

Columns and labels:
[1] = inhibitors of TNFa-induced NFkB p65 translocation, primary screen, imaging, HUVEC, MLSMR starter and 10KST1 sets (AID 438;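 active means inhibition above 20% together with a positive visual image hit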;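 further: compound added about 3h40 before a 20 min TNFalpha stimulation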;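 on inhibition: signal is the nuclear over cytoplasmic p65 intensity ratio per well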); conditions: HUVEC TNFa-induced p65 nuclear translocation; cell count: measured here: nuclei count (cytotoxicity indicator), at 2.08 µM unless noted; inhibition: at 2 µM, stronger effect = higher value unless noted
[2] = inhibitors of mutant huntingtin aggregation, primary screen, imaging, exon1htt(103Q)mCFP cells, high-content imaging (AID 483;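 active means visual image review flags a hit and inhibition of aggregation exceeds 20%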;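 further: compound exposure lasted 3 days before fixation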;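 on nuclei count: percent of the per-plate median nuclei count of sample wells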); conditions: exon1htt(103Q)mCFP cell line, aggregate imaging, at 2 µM; inhibition of aggregation: stronger effect = higher value; nuclei count: measured here: cell count, toxicity
[3] = inhibitors of E-selectin induction by TNFa, primary screen, imaging, HUVEC, immunofluorescence, MLSMR starter and 10KST1 sets (AID 487;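 active means visually confirmed hit in the image check and inhibition above 20%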;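 on inhibition: signal is fraction of cell area covered by stained E-selectin grains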;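 on nuclei count: 100% = median nuclei count of all wells on the same plate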); conditions: HUVEC TNFalpha-induced E-selectin immunofluorescence imaging, at 2 µM; inhibition: stronger effect = higher value; nuclei count: measured here: cell number, toxicity
[4] = target: Voltage-gated potassium channel subunit beta-2 (Rattus norvegicus) (UniProt P62483); test: KvBeta enzyme negative modulators, primary screen, biochemical, NADPH fluorescence (AID 622); conditions: recombinant KvBeta, 4-cyanobenzaldehyde reduction, at 10 µM, stronger effect = higher value;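 further: slope of raw intensity against log time taken from 70 to 1610 s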
[5] = target: Voltage-gated potassium channel subunit beta-2 (Rattus norvegicus) (UniProt P62483); test: KvBeta positive modulators, primary screen, biochemical, NADPH fluorescence (AID 623;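 active means NADPH fluorescence slope more negative than the mean of all samples by about 3 SD, 99.7% confidence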;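 further: fluorescence intensity change per second fitted from 20 to 320 s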); conditions: Recombinant KvBeta, NADPH fluorescence decrease slope, 10 min; at 10 µM; stronger effect = lower value
[6] = target: Alpha-2C adrenergic receptor (Homo sapiens) (UniProt P18825); test: modulators of alpha2C/GIRK thallium flux, primary screen, cell-based, HEK293 alpha2C/GIRK1/2 (AID 624;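 active means fluorescence slope after compound addition differing from the mean of all screened samples at 99.7% confidence, in either direction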;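 further: slope of fluorescence ratio to pre-addition baseline per second over 15 to 24 s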); conditions: thallium flux BTC fluorescence, at 10 µM, actives lie on both sides
[7] = inhibitors of Sendai virus-induced IRF3 signaling, primary screen, TLR/RLR signaling modifier project, cell-based, Sendai virus stimulus, luciferase, 10K MLSCN set (AID 602276;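 active means inhibition at or above 50% at 10 µM; inactive means inhibition below 50%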;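 further: firefly luciferase from ISG56 promoter only with Renilla not read in this screen; 0% = Sendai virus plus DMSO and 100% = medium plus DMSO without virus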); conditions: HEK293 RL24 IRF3 luciferase reporter, at 10 µM, stronger effect = higher value
[8] = inhibitors of poly I:C-induced TLR3 signaling, primary screen, cell-based, poly I:C stimulus, luciferase, 10K MLSCN set (AID 602277;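 active means inhibition of the reporter signal at or above 50%; inactive means inhibition below 50%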); conditions: HEK293-TLR3 RL24 IRF3 luciferase reporter, at 10 µM, stronger effect = higher value
[9] = DUSP6 inhibitors restoring Erk phosphorylation by chemical complementation, primary imaging in DUSP6-transfected HeLa (AID 609;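 active means compounds giving at least 50% inhibition in the cell-based MKP-3 phosphatase rescue imaging test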;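 on inhibition: phospho-Erk level distribution per well compared with pooled transfected vehicle control wells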); conditions: HeLa MKP-3 transfected, phospho-Erk imaging KS statistic, at 10 µM
[10] = target: Dual specificity protein phosphatase 6 (Homo sapiens) (UniProt Q16828); test: as above; conditions: HeLa MKP-3 transfected, phospho-Erk imaging KS statistic, at 10 µM, stronger effect = higher value
[11] = target: Muscarinic acetylcholine receptor M4 (Homo sapiens) (UniProt P08173); test: compounds altering M4/GIRK thallium flux, either direction, primary screen, M4 allosteric agonist project, cell-based, HEK293 M4/GIRK, BTC-AM (AID 625;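 active means fluorescence slope after compound addition differing from the mean of all tested samples at 99.7% confidence, mostly higher but some lower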;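 further: thallium influx through GIRK channels coupled to M4 in HEK293 cells with BTC-AM dye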); conditions: at 10 µM, actives lie on both sides
[12] = inhibitors of larval lipid processing in zebrafish, primary screen, whole organism, PED6 fluorescence, gall bladder and intestine (AID 686;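 active means a full or partial loss of lipid-probe fluorescence in the fish gall bladder, intestine or both, judged by eye; inactive means no fluorescence loss, or compound toxic to the fish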;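 further: larvae 5 to 7 days old with five fish per well; signal comes from phospholipase A2 cleavage of quenched PED6 carried via bile; overnight exposure to compound and PED6 before scoring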); conditions: Zebrafish larvae PED6 lipid processing, fluorescence scoring
[13] = inhibitors of Chlamydomonas gravitaxis, primary screen, whole organism, Chlamydomonas reinhardtii, WT vs cilia-less mutant, absorbance, 96-well (AID 463189;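 active means inhibition at or above 50% relative to wild type and mutant plate controls; inactive means inhibition below 50%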;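 further: 0% = wild type cc124 cells in DMSO and 100% = ciliumless bld1 mutant cells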); conditions: OD600 absorbance, 2 days, at 10 µM, stronger effect = higher value
[14] = measured here: cell density z-score
[15] = measured here: nuclear c-Myc green intensity z-score
[16] = measured here: nuclear pErk red intensity z-score, stronger effect = higher value

Chain of Dual specificity protein phosphatase 6 (Homo sapiens) (Q16828 whole entry, looked up): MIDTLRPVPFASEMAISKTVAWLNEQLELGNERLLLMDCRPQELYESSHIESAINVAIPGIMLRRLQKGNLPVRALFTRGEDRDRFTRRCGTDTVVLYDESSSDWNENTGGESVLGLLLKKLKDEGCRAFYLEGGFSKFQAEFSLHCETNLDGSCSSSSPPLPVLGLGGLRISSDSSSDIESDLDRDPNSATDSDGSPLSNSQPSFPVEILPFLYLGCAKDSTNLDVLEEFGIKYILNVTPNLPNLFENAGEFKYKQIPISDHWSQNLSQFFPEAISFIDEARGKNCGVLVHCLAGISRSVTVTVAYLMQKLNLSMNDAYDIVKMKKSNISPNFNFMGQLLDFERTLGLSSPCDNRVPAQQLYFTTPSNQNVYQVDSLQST
Chain of Muscarinic acetylcholine receptor M4 (Homo sapiens) (P08173 whole entry, looked up): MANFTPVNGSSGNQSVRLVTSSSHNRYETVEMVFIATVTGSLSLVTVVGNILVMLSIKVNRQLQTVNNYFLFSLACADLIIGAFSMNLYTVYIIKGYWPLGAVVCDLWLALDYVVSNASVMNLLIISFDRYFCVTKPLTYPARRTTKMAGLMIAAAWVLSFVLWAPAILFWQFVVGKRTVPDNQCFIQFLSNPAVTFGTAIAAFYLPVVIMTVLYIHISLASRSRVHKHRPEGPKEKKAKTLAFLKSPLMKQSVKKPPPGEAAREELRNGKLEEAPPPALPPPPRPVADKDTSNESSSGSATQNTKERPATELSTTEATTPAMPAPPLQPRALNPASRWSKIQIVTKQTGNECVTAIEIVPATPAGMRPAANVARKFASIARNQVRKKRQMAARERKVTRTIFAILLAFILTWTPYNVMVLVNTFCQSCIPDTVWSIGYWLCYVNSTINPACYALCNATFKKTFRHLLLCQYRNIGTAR
Chain of Voltage-gated potassium channel subunit beta-2 (Rattus norvegicus) (P62483 whole entry, looked up): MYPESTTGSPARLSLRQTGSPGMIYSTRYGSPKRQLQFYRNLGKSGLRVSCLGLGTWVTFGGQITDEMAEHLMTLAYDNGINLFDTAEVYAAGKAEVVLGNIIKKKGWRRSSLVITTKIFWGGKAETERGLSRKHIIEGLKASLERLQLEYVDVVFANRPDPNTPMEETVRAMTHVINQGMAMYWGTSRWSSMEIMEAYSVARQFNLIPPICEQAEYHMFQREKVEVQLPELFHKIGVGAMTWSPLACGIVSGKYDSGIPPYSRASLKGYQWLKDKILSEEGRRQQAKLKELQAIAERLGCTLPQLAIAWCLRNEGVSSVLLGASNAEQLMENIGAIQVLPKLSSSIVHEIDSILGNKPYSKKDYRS
Chain of Alpha-2C adrenergic receptor (Homo sapiens) (P18825 whole entry, looked up): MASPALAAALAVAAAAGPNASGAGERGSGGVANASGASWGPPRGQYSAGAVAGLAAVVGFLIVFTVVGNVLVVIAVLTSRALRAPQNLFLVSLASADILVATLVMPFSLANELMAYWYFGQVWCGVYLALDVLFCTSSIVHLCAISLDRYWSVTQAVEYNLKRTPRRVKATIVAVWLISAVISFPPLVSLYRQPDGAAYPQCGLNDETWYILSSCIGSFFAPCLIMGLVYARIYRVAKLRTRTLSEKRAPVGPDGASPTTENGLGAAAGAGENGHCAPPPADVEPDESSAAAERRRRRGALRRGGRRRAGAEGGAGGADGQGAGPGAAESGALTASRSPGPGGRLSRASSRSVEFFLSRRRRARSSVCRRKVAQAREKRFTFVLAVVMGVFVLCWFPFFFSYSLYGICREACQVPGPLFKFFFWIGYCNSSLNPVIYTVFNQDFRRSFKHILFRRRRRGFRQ

| Structure (SMILES) | cell count [1] | inhibition [1] | inhibition of aggregation [2] | nuclei count [2] | inhibition [3] | nuclei count [3] | fluorescence slope [4] | NADPH fluorescence slope [5] | slope [6] | inhibition [7] | inhibition [8] | z-score [9, 14] | z-score [9, 15] | z-score [9, 16] | inhibition [10] | fluorescence slope [11] | outcome [12] | inhibition [13] |
| --- | --- | --- | --- | --- | --- | --- | --- | --- | --- | --- | --- | --- | --- | --- | --- | --- | --- | --- |
| CCCCOc1ccc(CN2CCN(CCO)CC2)cc1 | 644 | 2.9% (inactive) | -4.6% (inactive) | 115% | -3.3% (inactive) | 96.5% | -0.43 (inactive) | -0.00013 (inactive) | 0.00523 (inactive) | 5.26% (inactive) | 10.1% (inactive) | – | – | – | – | – | – | – |
| C=CCOC(=O)C1=C(C)OC(N)=C(C#N)[C@@]12C(=O)N(CC(N)=O)c1ccccc12 | 473 | -1.4% (inactive) | – | – | -499% (inactive) | 193% | -0.441 (inactive) | -5.7e-05 (inactive) | – | – | – | 0.623 | -0.273 | 0.824 | 2.71% (inactive) | 0.00506 (inactive) | inactive | 1.7% (inactive) |
| Cc1c(N=Cc2c(O)n(Cc3ccco3)c(=O)[nH]c2=O)c(=O)n(-c2ccccc2)n1C | 591 | -1.8% (inactive) | – | – | -156% (inactive) | 133% | -0.492 (inactive) | -0.000124 (inactive) | – | – | – | 0.39 | 0.06 | -0.372 | 11.4% (inactive) | 0.00411 (inactive) | inactive | 11.7% (inactive) |
| C=CCOC(=O)C1=C(C)OC(N)=C(C#N)C12C(=O)N(CN1CCOCC1)c1ccccc12 (configuration not stated) | 388 | 0.7% (inactive) | – | – | -73.4% (inactive) | 88.4% | -0.515 (inactive) | 2.9e-05 (inactive) | – | – | – | -0.108 | 0.314 | 1.06 | -4.59% (inactive) | 0.00467 (inactive) | inactive | 39.6% (inactive) |
| Cn1c(O)c(C=NCCCNC2CCCCC2)c(=O)n(C)c1=O | 420 | 1.2% (inactive) | – | – | -81.5% (inactive) | 131% | -0.469 (inactive) | -0.000127 (inactive) | – | – | – | 0.261 | -0.315 | -0.515 | 26.5% (inactive) | 0.00413 (inactive) | inactive | -2.14% (inactive) |
| CNC(=O)N(C)c1nnc(C(C)(C)C)s1 | 642 | -6.4% (inactive) | – | – | -26% (inactive) | 73.8% | -0.502 (inactive) | -9.9e-05 (inactive) | – | – | – | -3.07 | 0.0042 | -1.4 | 11.9% (inactive) | 0.00657 (inactive) | inactive | 119% (active) |
| CCCCNC(=O)Nc1ccc(C(O)(C(=O)OC)C(F)(F)F)cc1 (configuration not stated) | 632 | -8.8% (inactive) | – | – | 7.1% (inactive) | 154% | -0.482 (inactive) | -4.8e-05 (inactive) | – | – | – | 0.744 | -1.2 | 0.72 | 18.4% (inactive) | 0.00513 (inactive) | inactive | 8.19% (inactive) |
| COc1ccc(C2SCC(=O)Nc3c2c(=O)[nH]n3C2CCCCCC2)cc1 (configuration not stated) | 564 | -7.2% (inactive) | – | – | 70.4% (inactive) | 96% | -0.478 (inactive) | -3e-05 (inactive) | – | – | – | 1.06 | 0.0384 | -1.4 | 2.71% (inactive) | 0.007 (inactive) | inactive | 29.9% (inactive) |
| OC(c1ccc(F)cc1)C(c1ccccc1)N1CCOCC1 (configuration not stated) | 679 | 2.9% (inactive) | – | – | 8% (inactive) | 153% | -0.427 (inactive) | -3.5e-05 (inactive) | – | – | – | -0.0994 | 1.62 | 0.344 | -13.3% (inactive) | 0.00525 (inactive) | inactive | -7.5% (inactive) |
| CC1(c2ccccc2)NCCN2C(=O)CSC21 (configuration not stated) | 632 | 2.3% (inactive) | – | – | 32.4% (inactive) | 147% | -0.477 (inactive) | -6.1e-05 (inactive) | – | – | – | 1.05 | -0.953 | -0.166 | 1.12% (inactive) | 0.00532 (inactive) | inactive | 8.43% (inactive) |
| CC1CN=C(Nc2ccc(N(C)C)cc2)S1 (configuration not stated) | 666 | 0.8% (inactive) | – | – | -22.4% (inactive) | 136% | -0.464 (inactive) | -5.1e-05 (inactive) | – | – | – | -0.332 | 0.426 | -0.395 | 3.49% (inactive) | 0.00379 (inactive) | inactive | 9.45% (inactive) |
| O=C(CN1CCN(CCO)CC1)Nc1ccc(Cl)cc1C(=O)c1ccccc1 | 431 | -4% (inactive) | – | – | -88.6% (inactive) | 154% | -0.465 (inactive) | -0.000121 (inactive) | – | – | – | 0.92 | -0.897 | 0.82 | 11.9% (inactive) | 0.00435 (inactive) | inactive | 12% (inactive) |
| COc1ccc(C(=O)CC2C(=O)N(C)C(=O)N(C)C2=O)cc1 | 726 | 14.4% (inactive) | – | – | -27.9% (inactive) | 135% | -0.453 (inactive) | -4.3e-05 (inactive) | – | – | – | 0.66 | 0.621 | -1.11 | -3.95% (inactive) | 0.00539 (inactive) | inactive | 0.215% (inactive) |
